Assay results: ChEMBL document CHEMBL3988442, “University of Dundee, Small-Polar-MMV Screening Library” (2021)

These molecules were tested against AMP-activated protein kinase, AMPK (Homo sapiens) (UniProt P54646+O43741+P54619+Q9UGJ0+Q9Y478+Q13131+Q9UGI9) (assay: AMP-dependent Kinase enzyme assay. An in vitro enzyme assay that detects ADP turnover that is directly proportional to AMPK activity. This uses naive AMPK that is activated during the assay with MK-8722). Settings: 30 µM.
Type: functional
Design: scale not given: direction of the effect not stated beside the values

Row | SMILES | Percent Effect
1 | C[S+]([O-])CCNC(=O)N1CCN(c2cc(F)ccc2F)CC1 (stereo not given) | 2.94%
2 | NC(=O)C1CCN(C(=O)NC(Cc2ccccc2)C(F)(F)F)CC1 (stereo not given) | 0.0823%
3 | CCC(NC(=O)C(C)(C)C)c1ccccc1C (stereo not given) | 5.82%
4 | CCc1nc(CN(C)C(=O)CSC)no1 | 1.82%
5 | COc1nsc2nc(C3CCCN3c3ncccn3)ccc12 (stereo not given) | 13.7%
6 | COc1ccc(Cl)cc1C(=O)NCc1cnn(C)c1C | 7.53%
7 | c1nc(N2CCCC2)ncc1CN1CCCC(CN2CCCCC2)C1 (stereo not given) | -7.34%
8 | O=C(c1nnn(-c2ccc(F)cc2)n1)N(CCO)Cc1ccccc1 | 3.9%
9 | COCCNc1ncnc2c1CCN(C(=O)CC1CCC(=O)N1)CC2 (stereo not given) | 15.1%
10 | CC(NC(=O)NCc1cccnc1N(C)C)c1cccs1 (stereo not given) | -8.61%
11 | Cn1cccc1C(=O)N1CC[C@@]2(O)CCN(S(C)(=O)=O)C[C@H]2C1 | 4.08%
12 | CN(Cc1cc(Br)cn1C)C(=O)c1cccnc1 | -0.766%
13 | O=C(NCc1cccnc1N1CCCCC1)c1ccc2c(c1)OCO2 | -2.38%
14 | COc1c(C)cnc(CN2CCn3c(nnc3C(C)C)C2)c1C | 22%
15 | CCN(Cc1ccc(N(C)C)cc1)S(=O)(=O)c1cc(Br)ccc1OC | -8.72%
16 | Cc1ccc(N2CCC(CCN3CCCC3=O)CC2)nn1 | -7.57%
17 | CC(C)[C@H](N)C(=O)N1CCCC(C2=Nc3ccccc3S(=O)(=O)N2)C1 (stereo not given in full) | 7.27%
18 | CC(NC(=O)N1CCCCCC1)c1ccc(S(N)(=O)=O)cc1 (stereo not given) | 5.75%
19 | Cc1n[nH]c(C)c1CCc1n[nH]c(=O)n1Cc1cccs1 | -7.17%
20 | C[C@@H]1CN(c2ccc(Cl)cn2)C[C@@]1(O)C1CC1 | 5.94%

Row | SMILES | Percent Effect
21 | CSc1nsc(NC(=O)N(C)Cc2ccc3c(c2)OCO3)n1 | 0.417%
22 | CC(NCC(=O)NCC(=O)Nc1ccc(F)cc1)c1cccs1 (stereo not given) | 8.16%
23 | O=C(COc1cc(Cl)cc(Cl)c1)NCc1nncn1C1CC1 | -6.22%
24 | c1ccc(OCCNC2=NCCCN2)cc1 | -8.51%
25 | CCCC1COCCN1Cc1ccc(NC(C)=O)cc1 (stereo not given) | -4.72%
26 | CCN(CC)S(=O)(=O)NC1CCN(c2ccc(OC)cc2)CC1 | 9.49%
27 | CCCc1ccc(CN2CCC3(CCC(=O)N(C(C)C(=O)O)C3)CC2)o1 (stereo not given) | 31.1%
28 | COC(=O)c1ccc(Cn2cccc(C(F)(F)F)c2=O)c(OC)c1 | 6.82%
29 | CCc1ncc2c(n1)CN(c1nnc(C)c(C)c1C#N)CC2 | -14.7%
30 | Cc1nc(O)cc(CN2C[C@H](NC(=O)C3CCC3)[C@@H](C3CC3)C2)n1 | -2.67%
31 | COc1ccccc1N1CCN(C(=O)CCc2nncn2C)C(C)C1 (stereo not given) | 24.5%
32 | Cc1ccc(C(=O)NC2CCN(C)CC2)cc1N(C)S(C)(=O)=O | -1.82%
33 | Cc1cc(CNC(=O)c2cc(NC(=O)C(C)C)ccc2Cl)no1 | 4.16%
34 | O=C(c1cc(C2CC2)nc2onc(-c3ccccc3)c12)N1CCOCC1 | 4.72%
35 | Cn1cnc(S(=O)(=O)N2CCCCc3ccccc32)c1 | -0.149%
36 | O=C(NCC1CCS(=O)(=O)C1)N(Cc1ccccn1)C1CC1 (stereo not given) | -6.01%
37 | CN(C)c1ccc(C(=O)N(Cc2ccncc2)CC2CCCO2)nn1 (stereo not given) | -3.6%
38 | Cc1cc(C(=O)N2CCNC(=O)C2)c(C)n1CC(F)(F)F | 1.02%
39 | O=C(O)c1cnc(OCC2CC2)c(Cl)c1 | -1.49%
40 | CC(C)C(C(=O)N(C)C)c1cccc(Cl)c1 (stereo not given) | 6.38%
